# NLRP3 yeast inh = inhibitors of NALP3 inflammasome in yeast | Yeast reconstituted NLRP3/ASC/caspase-1, beta-gal luminescence, 24 h | inhibition, % at 10 µM | 330,000 compounds, 0.39% hits;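 active means inhibition of 50% or more; inactive means inhibition below 50%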;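 further: plate controls were induced DMSO wells for no effect and uninduced yeast grown without galactose for full effect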
# tim10-1 inh = tim10-1 yeast growth inhibition. 330,000 compounds, 2.2% hits. inhibition, % at 20 µM. S. cerevisiae tim10-1 ts strain growth, BacTiter-Glo, 24 h;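 active means inhibition of at least 40%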;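 further: mutant grown at 25 °C; 0% = DMSO wells with yeast and 100% = wells holding no yeast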
# tim23-1 inh = inhibits growth of tim23-1 mutant yeast; S. cerevisiae tim23-1 growth, BacTiter-Glo luminescence, 24 h; inhibition, % at 20 µM; 330,000 compounds, 1.3% hits; AID 463212;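 active means growth inhibition of the mutant yeast at or above 50%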;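 further: temperature-sensitive mutant grown at 25 °C; plate controls were DMSO-treated mutant yeast for no effect and medium wells lacking yeast for full effect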
# NALP1 yeast inh = NALP1 inhibition; S. cerevisiae NALP1/ASC/caspase-1 growth, X-gal OD620, 72 h; inhibition, % at 10 µM; 280,000 compounds, 0.61% hits; AID 2071; in the data active means inhibition mostly above about 24%, no sharp cut-off; inactive means mostly below about 32%
# TIM10 inh = inhibits growth of TIM10 yeast strain; 330,000 compounds, 1.4% hits; inhibition, % at 10 µM; AID 463195; S. cerevisiae TIM10 strain growth, BacTiter-Glo luminescence, 24 h;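 active means inhibition of 40% or more at the single tested concentration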;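 further: wild-type TIM10 isogenic control strain grown at permissive 25 °C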
# tim10-1 conf = confirmation of tim10-1 mutant yeast growth inhibitors. shares compounds with tim10-1 inh. S. cerevisiae tim10-1 ts strain growth, BacTiter-Glo, 24 h. inhibition, % at 20 µM. 7,400 compounds, 56% hits. AID 463213;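 active means inhibition of yeast growth at or above a set limit in either of two repeat tests at 20 µM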;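 further: tim10-1 mutant grown at permissive 25 °C to find synthetic lethal compounds; 0% = DMSO yeast wells and 100% = medium wells without yeast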
# An asterisk follows results filed as active; nt = no result shown. In the library only some 4% were active in any assay of this set; here they are far more common.
SMILES,NLRP3 yeast inh,tim10-1 inh,tim23-1 inh,NALP1 yeast inh,TIM10 inh,tim10-1 conf
CC1=CC(=O)C(C(C)C)=C/C1=N/OS(=O)(=O)c1ccccc1,44,-140,49,12,25,nt
O=C(NCCc1c[nH]c2ccccc12)c1cc2sccc2n1Cc1ccccc1,7,33,14,8,28,nt
COc1cc(NC(=O)c2ccc3c(c2)OCCO3)ccc1NC(=O)c1ccccc1Cl,5,-12,7,4,1,nt
Cc1sc2nc[nH]c(=S)c2c1-c1ccccc1,4,40*,-4,-5,25,-1
Oc1ccc(/C=N/Nc2ncc(Cl)cc2Cl)cc1,12,45*,25,-2,22,11
CN(c1cccc(Cl)c1)S(=O)(=O)c1cccc(C(=O)Nc2nc3ccccc3[nH]2)c1,3,39,48,11,27,nt
Cc1ccc(C2=NOC(=O)/C2=C\c2ccccc2)cc1,21,19,27,nt,9,nt
COc1cccc(-c2cc(C(=O)NCCCn3ccnc3)c3ccccc3n2)c1,1,5,12,7,3,nt
CC1CCN(C2=C(NS(=O)(=O)c3ccc(Cl)cc3)C(=O)c3ccccc3C2=O)CC1,-3,40*,39,24,28,29
O=C1C=CCC(/C=C/c2ccccc2)O1 (centres undefined),25,55*,40,47*,35,27
CCCn1nc(C(=O)OCC(=O)Nc2cccc(OC)c2)c2ccccc2c1=O,24,-10,-5,5,-24,nt
Cc1ccc(Cl)c(OCC(=O)NC2CCN(Cc3ccccc3)CC2)c1,24,68*,-2,nt,-25,-49
O=C(NNC(=O)c1ccc(-c2ccc([N+](=O)[O-])cc2)o1)c1ccncc1,12,-6,-4,nt,-10,nt
Fc1ccc(-c2nc3nc4ccccc4nc3n2Cc2ccco2)cc1,3,43*,49,-4,36,33*
O=C(CSc1nnc(-c2ccccc2)n1-c1ccccc1)c1cccs1,12,46*,34,13,20,25
Cc1cc(C)nc(NN=C(c2ccccc2)c2ccccc2)n1,18,47*,42,31,25,24
COc1cc2c(cc1OC)CN(C(=O)CN1CCN(S(=O)(=O)c3ccccc3Br)CC1)CC2,8,12,-7,10,8,nt
Cc1onc(-c2ccccc2)c1C(=O)N/N=C/c1cc2c(cc1Cl)OCO2,-1,-5,7,16,14,nt
CN1C(=O)/C(=C\c2ccccc2F)Sc2ccc(C(=O)NC3CCN(Cc4ccccc4)CC3)cc21,20,43*,12,24,-14,-50
NC(=O)CCS(=O)(=O)c1ccc(Cl)cc1,6,-2,12,5,-18,nt
CCOC(=O)Nc1cccc(OCC(=O)Nc2ccc(OC)cc2OC)c1,12,30,24,nt,24,nt
CCC(=O)NC(c1cc(Cl)c2ccccc2c1O)C(C)C (centres undefined),11,21,34,nt,17,nt
Cc1[nH]c2ccccc2c1C(=O)COC(=O)c1ccc[n+]([O-])c1,-4,-5,18,25,1,nt
COC(=O)[C@]1(Cc2ccccc2)N[C@H](c2ccc(-c3ccccc3)cc2)[C@@H]2C(=O)N(C)C(=O)[C@@H]21,13,45*,18,nt,14,19
Cc1cc(C)c(S(=O)(=O)N2CCN(C(=O)CCn3nc(C)c(C)c3C)CC2)c(C)c1,20,20,20,-6,6,nt
COc1ccc(CCNc2oc(COc3ccccc3F)nc2C#N)cc1OC,10,7,14,4,22,nt
O=C(c1cccc(S(=O)(=O)N2CCOCC2)c1)N1CCCC(C(F)(F)F)C1 (centres undefined),16,4,15,nt,-3,nt
O=S(=O)(c1ccc(-c2csc(-c3cccnc3)n2)cc1)N1CCCC1,-47,44*,31,30,27,39*
FC(F)(F)c1cnc(Sc2nc3nccc(-c4ccc(Cl)cc4)n3n2)c(Cl)c1,24,41*,36,-3,37,3
CCOc1ccccc1NC(=O)/C=C/C(N)=O,42,40*,22,54*,33,34*

# Source: PubChem (Sanford-Burnham Center for Chemical Genomics)
